Measured values taken from PubChem BioAssay AID1766 (National Center for Advancing Translational Sciences (NCATS), 2009).
The whole screen tested about 290,000 compounds, of which fewer than 10 were called active. Roughly 3% stayed inconclusive and do not appear here. Calls come from the whole dose curve; as a rule, active = well fitted curve in the direction sought with a large enough effect in the polarisation (not every such curve was filed as active); inconclusive = small, poorly fitted or top-dose-only effect, or effect the other way, or a change in a side signal; inactive = no such curve, though single readings can be large or run the other way; the % refers to the polarisation. The list is a sample of the results.

Test: qHTS Assay for Inhibitors Targeting the Menin-MLL Interaction in MLL Related Leukemias: Competition With Fluorescein Labeled MLL-derived Peptide
Conditions: Fluorescence polarization, fluorescein-MLL peptide displacement from menin; series mostly up to 61.4 µM
Description: qHTS Assay for Inhibitors Targeting the Menin-MLL Interaction in MLL Related Leukemias NIH Chemical Genomics Center [NCGC] NIH Molecular Libraries Probe Centers Network [MLPCN] MLPCN Grant: MH084875-01A1 Assay Submitter (PI): Jolanta Grembecka, Tomasz Cierpicki, University of Virginia Translocations of the MLL (Mixed Lineage Leukemia) gene are frequently found in human leukemias affecting both children and adults. Fusion of MLL to one of more than 60 genes results in generation of oncogenic proteins upregulating Hox genes, which are vital to blood cell development. Patients harboring fusion of the MLL gene suffer from aggressive leukemias and respond poorly to available therapies. All of the oncogenic fusion proteins have a preserved N-terminal fragment of MLL that has been identified to interact with menin. It has been recently discovered that association with menin is critical to the leukemogenic activity of the MLL fusion oncoproteins. Selective targeting of the menin-MLL interaction could provide an attractive therapeutic approach to develop novel drugs for MLL-related leukemias. Small molecules blocking the menin-MLL interaction should reverse the oncogenic potential of MLL fusion proteins. We have developed and optimized a fluorescence polarization-based assay for the identification of Menin-MLL inhibitors. The assay was run employing two different MLL-derived peptides. The present assay uses a 12 amino acid peptide labeled with fluorescein at its N-terminus. This peptide consists of the menin high affinity binding motif from MLL and is potently bound by menin. Another peptide with a mutated sequence, labeled with Texas Red, was used in parallel as a less stringent screen for inhibitors.
The Menin protein, the MLL-wild type (w.t.) derived peptide (N-terminal 12 amino acids), the MLL-derived peptide labeled with Texas Red and the MLL-w.t. peptide labeled with Fluorescein were kindly supplied by laboratory of Dr. Jolanta Grembecka, University of Virginia. All protein and peptide solutions were stored in single use aliquots at -80C. The Eu3+ Cyrptate-conjugated mouse monoclonal antibody anti-6 Histidine (Eu3+-AB) and the Streptavidin-XL665 conjugate (XL665) were purchased from Cisbio International (Bedford, MA). All antibody and XL665 conjugate solution stocks were stored in single use aliquots at -20C. The Buffer components for all assays were purchased from Sigma-Aldrich (St. Louis, MO) and Invitrogen (Carlsbad, CA). FP Assay Reagents: 1. FP reaction buffer: 50 mM Tris-HCl pH 7.5, 50 mM NaCl, 1mM DTT. Before use, 0.05% BSA is added. 2. Menin protein, MLL-w.t. labeled with fluorescein, MLL-mutant peptide labeled with texas red. Stored in singe use aliquots at -80C. 3. MLL-w.t. unlabeled peptide as positive control: 10 uM final in FP buffer. FP Assay Procedure: 1. Prepare Menin at 200 nM, MLL-w.t.-fluorescein at 25 nM, and MLL-mutant-texas red at 50 nM mixture in FP buffer. 2. Prepare Menin at 200 nM, MLL-w.t.-fluorescein at 25 nM, MLL-mutant-texas red at 50 nM, and 10 uM MLL-w.t. unlabeled mixture in FP buffer. 3. Prepare MLL-w.t.-fluorescein at 25 nM and MLL-mutant-texas red at 50 nM mixture in FP buffer. 3. Dispense 4 ul per well of reagent in step 1 in columns 2, 4 - 48 in a black 1536 well plate, dispense 4 ul per well of reagents from steps 2 and 3 in columns 1 and 3 respectively. Incubate plate at ambient for 15 minutes. 4. Transfer 23 nl per well of compound to plate and incubate at ambient for 1 hr. 5. Read fluorescence polarization for each label using the PerkinElmer Envision. Envision protocol for fluorescein: FITC FP Dual Enh Mirror, Excitation filter 480, Emission filter (1) P-pol 535, Emission filter (2) S-pol 535 Envision protocol for texas red: FP Dual Enh Mirror, Excitation filter 555, Emission filter (1) P-pol 632, Emission filter (2) S-pol 632

FP activity change, inactive:
Cc1ccc(-c2noc(C3CCCN(C(=O)c4cccc(Cl)c4)C3)n2)o1 (stereo not drawn)
CS(=O)(=O)N1CCc2nc(-c3ccccc3)sc2C1
Cc1cc(C)c(NC(=O)CN2CCCCCC2)c(C)c1
COc1ccccc1-c1sc2ccccc2c1-c1ccc(C(C)=O)cc1
CCCC(C(=O)NC1CCCC1)N(C(=O)Cn1nnc(-c2ccc(C)o2)n1)c1cccc(O)c1 (stereo not drawn)
Cc1ccc(CSc2nsc(C)c2C#N)cc1
Cn1cc(S(=O)(=O)Nc2ccc(Cl)cc2Cl)c(=O)n(C)c1=O
CCc1ccc(C(=O)NN=C2CCCCCC2)s1
CCOc1ccccc1N1C(=O)CC(Sc2nccc(C)n2)C1=O (stereo not drawn)
COc1cccc(-c2noc(C3CCCN(C(=O)c4ccc(F)cc4)C3)n2)c1 (stereo not drawn)
O=S(=O)(Cc1cc(Cl)nc(-c2cccnc2)n1)c1ccccc1
Cc1noc(C)c1-c1ccc2ncnc(NCc3ccc4[nH]ccc4c3)c2c1
CCN(CC(=O)NCC(=O)Nc1cccc(C)c1C)Cc1ccccc1
CCCSc1nc2sc3c(c2c(=O)n1-c1ccc(OC)cc1)CCN(C)C3
COc1ccccc1-c1cnn2c(N3CCOCC3)cc(C)nc12
CCC1CCCCN1C(=O)CSc1nc2c(c(=O)n1C)SC(C)C2 (stereo not drawn)
C=CCNC(=S)/N=c1/ccccn1Cc1ccccc1
COc1cc2ccccc2cc1C(=O)N(CCN(C)C)c1nc2c(F)cccc2s1
CC1CN(C(=O)CCC(=O)NC2CCN(Cc3ccccc3)CC2)c2ccccc2O1 (stereo not drawn)
COc1ccc(CC(=O)N/N=C/c2cc([N+](=O)[O-])cc(Br)c2O)cc1
O=C(Nc1ccccc1)c1ccc2c(c1)OCCCO2
Cc1ccc(NC(=O)NC(=O)c2ccccc2)cc1F
COc1ccccc1CN1CCCC(N2CCN(c3ccc(F)cc3)CC2)C1 (stereo not drawn)
Cc1[nH]c(C)c(S(=O)(=O)N2CCN(c3cccc(C(F)(F)F)c3)CC2)c1C(=O)N1CCCCC1
COc1cccc(N(C(=O)c2snc(C(N)=O)c2N)C(C(=O)NCC2CCCO2)c2c[nH]c3ccccc23)c1 (stereo not drawn)
COc1ccccc1OCCOc1ccc(/C=C2\C(=N)N3N=C(C)SC3=NC2=O)cc1
C=C1CCN(Cc2ccc(OC)cc2)S(=O)(=O)c2ccccc21
CC1Sc2ccc(S(=O)(=O)CCC(=O)NCc3ccccc3Cl)cc2NC1=O (stereo not drawn)
CC(O)c1ccc(OCCN(C)c2ccccn2)cc1 (stereo not drawn)
CC(O)COc1ccccc1 (stereo not drawn)
CN(CC(=O)Nc1ccc(F)cc1)C(=O)c1ccc(-c2ccc(Cl)cc2)o1
CC(C)[C@@H]1COC(c2cccc(C3=N[C@H](C(C)C)CO3)c2)=N1
COc1ccc(OCc2cc(C(=O)N3CCCC3)no2)c2ccccc12
c1cnc(N2CCN(c3ccc4ccccc4n3)CC2)nc1
Cc1cc(=O)n2[nH]c(-c3cccc(Cl)c3)cc2n1
CCCCCC(O)(CCN1CCCCC1)c1ccccc1 (stereo not drawn)
Cc1cc(C)cc(OCC(=O)NC(C)c2ccccc2)c1 (stereo not drawn)
O=c1[nH]cccc1-c1nc2ccccc2n1Cc1ccc(Cl)cc1
CCCc1cc(=O)n2[nH]c(C)c(-c3ccc(Cl)cc3)c2n1
O=C1CCN(CCc2ccccc2)CCN1CCOc1ccccc1
Cc1cc(C)c(C#N)c(Nc2cccc(Br)c2)n1
O=C(NCCS(=O)(=O)N1CCN(c2ccccc2F)CC1)c1ccc(Br)o1
CCc1ccccc1OCC(=O)Nc1ccc2c(c1)OCCO2
Oc1ccc(C2Nc3cccc4cccc(c34)N2)cc1
Cc1ccc(-c2csc(NC3OC(=O)c4ccccc43)n2)cc1 (stereo not drawn)
Cc1n[nH]c(=O)c2c1nnn2Cc1ccc(F)cc1
COc1ccc(NC(=O)C/C(C)=N/NC(=O)c2cnccn2)cc1Cl
CS(=O)(=O)N1CCN(C(=O)CSc2ccccc2)CC1
COc1ccc2c(c1)c(C(=O)N/N=C/c1cccs1)c(C)n2C
CC(C)OC(=O)c1ccc(COc2ccc3ccc(=O)oc3c2)o1
CNC(=O)c1sc(Nc2ccc(OCc3ccccc3)cc2)nc1C
Cc1cccc(C)c1NC(=S)N1CCCCCC1
Cc1ccc(O)c(CNc2nc3ccccc3[nH]2)c1
COCCNC(=O)c1ccc2nc(Cc3ccc(OC)c(OC)c3)oc2c1
CCCc1cc(=O)[nH]c(SCC(=O)N2C(C)CCCC2C)n1 (stereo not drawn)
COc1cc(CNCc2ccc(OC)c3ccccc23)cc(OC)c1OC
Cc1ccc2oc(C(=O)N3CCN(C)C[C@@H]3C(C)C)c(C)c2c1
O=C(Nc1cccc(C(F)(F)F)c1)c1cc(Br)cc(Br)c1O
CC(C)(C)c1ccc(SCCc2ccncc2)cc1
COc1ccc(C(C(=O)NC(C)(C)C)N(Cc2ccc(F)cc2)C(=O)CCC(=O)Nc2cc(C)on2)cc1 (stereo not drawn)
CCOC(=O)c1ccc(NC(=O)Cc2cccs2)cc1
CCOc1ccc(N/C=C/C(=O)c2ccccc2)cc1
COc1ccc(N2CCN(S(=O)(=O)CCNC(=O)C34CC5CC(CC(C5)C3)C4)CC2)cc1
COc1ccc(/C=N/OCc2ccccc2C#N)c(OC)c1
CCn1c(SCC(=O)NC2CC2)nnc1-c1ccccc1OC
COc1cc2ccccc2cc1C(=O)Nc1ccccc1C
CSCCNC(=O)c1ccc2nc(Cc3ccccc3F)oc2c1
CC(c1ccccn1)N(C)C(=O)c1ccc2nc(Cc3cccc(Cl)c3)oc2c1 (stereo not drawn)
CCCOc1ccc(/C=N/NC(=O)C2CC2)c(OCCC)c1
O=C(CN1CCc2cc3c(cc2C1)OCCCO3)Nc1ccccc1
CCn1cc(/C=C(\NC(=O)c2cc(OC)c(OC)c(OC)c2)C(=O)N2CCN(C)CC2)c2ccccc21
COc1cccc(NC(=O)C2CCCN(c3ncnc4c3nc3n4CCCCC3)C2)c1 (stereo not drawn)
CCCc1ccc(OCCNC(=O)c2ccccc2Br)cc1
O=S(=O)(NCc1ccc(Cl)cc1Cl)c1cccs1
CC(CN1CCCCC1)c1ccccc1 (stereo not drawn)
COc1ccc(/C(C)=N\NC(=O)c2ccc(-c3ccccc3)cc2)c(F)c1
Cc1ccccc1NC(=O)CSc1nc2ccc(Nc3nc(N4CCOCC4)nc(N4CCOCC4)n3)cc2s1
CCOC(=O)Nc1ccc2c(c1)N(C(=O)CCCl)c1ccccc1[S@]2=O
CSc1nccc(NC(=O)c2ccc(C(C)(C)C)cc2)n1
O=C(c1cc(COc2cccc(C(F)(F)F)c2)on1)N1CCSCC1
Oc1ccccc1-c1cc(-c2ccc(Cl)cc2)n[nH]1
CC1CCC2CCCCC2N1C(=O)c1cc([N+](=O)[O-])cc([N+](=O)[O-])c1 (stereo not drawn)
Cc1ccc(C(=O)Nc2nnc(C3=COCCO3)o2)cc1C
N#C[C@]1(S(=O)(=O)c2ccccc2)C[C@@H]2ON=C(c3cccc(Br)c3)[C@@H]2C1
O=C(N/N=C/c1cccc(OCc2ccccc2)c1)c1ccc(Br)o1
N#CC(C#N)=CN=c1ccn(Cc2ccc(Cl)cc2Cl)cc1
FC(F)(F)C1CCCN(c2nsc3ccccc23)C1 (stereo not drawn)
N=c1oc2ccccc2cc1C(=O)NCc1ccccc1
COCCCNc1nc2c(-c3cccc(C)c3)nnn2c2ccc(Cl)cc12
O=C(NCCNc1ccccc1[N+](=O)[O-])c1ccccc1F
N#CCc1ccc(NC(=O)c2ccccc2C(=O)Nc2ccc(CC#N)cc2)cc1
CCn1cc(CN2CCC(C(=O)Nc3cccc(-c4cccc(Cl)c4)c3)CC2)c(C)n1
Cc1ccc(CCNC(=O)c2ccc3nc4ccccc4c(=O)n3c2)cc1
